We go through 14 compounds from PubChem BioAssay (NCATS).

Inconclusive results are not listed. Where a call stands in place of a potency, no number is given. Calls of active or inactive are those of the source. Calls follow the shape of the dose curve; as a rule, active = well fitted cell-killing curve with a large enough effect; inconclusive = small, poorly fitted or top-dose-only effect; inactive = flat fitted curve, though single readings scatter.
Potency is read from the fitted curve at half-maximal effect.

One test can be described thus: Cell Viability - LYMP2-016 (AID 984).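 Also: cells exposed to compound for 24 hours at 37 °C; nearly all actives have a fitted effect of over 55% in size.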 The settings on record: LYMP2-016 lymphoblastoid cell viability, qHTS; series mostly up to 92.2 µM. A digest of the protocol: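 Acute toxicity in a Coriell human lymphoblastoid line is scored as loss of intracellular ATP over 24 h of treatment in complete medium. CellTiter-Glo signal is fitted across concentrations with the Hill equation to give AC50.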
Background: qHTS replaces the single test concentration by a dilution series.
As to `CCNc1nc(Cl)nc(NC(C)C)n1`, the Potency entry is “inactive”.

Regarding `ClC1=C(Cl)C2(Cl)C3C4CC(C5OC45)C3C1(Cl)C2(Cl)Cl` (stereo not given), the Potency was 50.1 µM (active).

Consider `ClC(Cl)=C(c1ccc(Cl)cc1)c1ccc(Cl)cc1`, for which the Potency result was “inactive”.

On to `O=C(O)COc1ccc(Cl)cc1Cl`, for which the Potency result was “inactive”.

For `COC(=O)NC(=S)Nc1ccccc1NC(=S)NC(=O)OC`, the Potency result was “inactive”.

In the case of `C/C=C/c1ccc2c(c1)OCO2`, the Potency entry is “inactive”.

With `COP(=S)(OC)Oc1ccc([N+](=O)[O-])cc1`, the Potency entry was “inactive”.

For the compound `C=CCc1ccc(OC)cc1`, the Potency result was “inactive”.

Consider `ClC1=C(Cl)C2(Cl)C3C(Cl)C=CC3C1(Cl)C2(Cl)Cl` (stereo not given), for which the Potency result was “inactive”.

As for `CNC(=O)O/N=C/C(C)(C)SC`, the Potency entry was “inactive”.

`c1ccc(N=Nc2ccccc2)cc1`: the Potency result was “inactive”.

Another test can be described thus: Cell Viability - LYMP2-018 (AID 985).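 Also: compound exposure lasted 24 hr at 37 °C; nearly all actives have a fitted effect of over 50% in size.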 The settings on record: LYMP2-018 lymphoblastoid cells, viability (qHTS); series mostly up to 92.2 µM. A digest of the protocol:
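Luminescent ATP signal (CellTiter-Glo, read after 30 min at room temperature) reports viable cells after 24 hr compound treatment at 37 C. Concentration-response data were fitted to the standard Hill equation for AC50.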
Turning to `CCNc1nc(Cl)nc(NC(C)C)n1`, the Potency result is “inactive”.

As to `ClC1=C(Cl)C2(Cl)C3C4CC(C5OC45)C3C1(Cl)C2(Cl)Cl` (stereo not given), the Potency is 39.8 µM (active).

Take `ClC(Cl)=C(c1ccc(Cl)cc1)c1ccc(Cl)cc1`: the Potency result is “inactive”.

As for `O=C(O)COc1ccc(Cl)cc1Cl`, the Potency entry is “inactive”.

For `COC(=O)NC(=S)Nc1ccccc1NC(=S)NC(=O)OC`, the Potency entry is “inactive”.

For `C/C=C/c1ccc2c(c1)OCO2`, the Potency result is “inactive”.

For `COP(=S)(OC)Oc1ccc([N+](=O)[O-])cc1`, the Potency entry was “inactive”.

Take `O=S1OCC2C(CO1)C1(Cl)C(Cl)=C(Cl)C2(Cl)C1(Cl)Cl` (stereo not given): the Potency entry is “inactive”.

In the case of `C=CCc1ccc(OC)cc1`, the Potency result is “inactive”.

Consider `CNC(=O)O/N=C/C(C)(C)SC`, for which the Potency entry is “inactive”.

As to `c1ccc(N=Nc2ccccc2)cc1`, the Potency entry is “inactive”.

`CCc1cccc(CC)c1N(COC)C(=O)CCl`: the Potency is 39.8 µM (active).

Another test is described as follows: Cell Viability - LYMP2-020 (AID 986). Also: nearly all actives have a fitted effect of over 55% in size. The settings on record: series mostly up to 92.2 µM. Summed up: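 Luminescent ATP signal (CellTiter-Glo, 30 min at room temperature) is the read-out after 24 h compound treatment of lymphoblastoid cells at 37 C. AC50 values come from Hill-equation fits across concentrations.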
For `CCNc1nc(Cl)nc(NC(C)C)n1`, the Potency result is “inactive”.

For the compound `ClC1=C(Cl)C2(Cl)C3C4CC(C5OC45)C3C1(Cl)C2(Cl)Cl` (stereo not given), the Potency is 31.6 µM (active).

Take `ClC(Cl)=C(c1ccc(Cl)cc1)c1ccc(Cl)cc1`: the Potency result was “inactive”.

Turning to `ClC1=C(Cl)C2(Cl)C3C4C=CC(C4)C3C1(Cl)C2(Cl)Cl` (stereo not given), the Potency was 50.1 µM (active).

As to `O=C(O)COc1ccc(Cl)cc1Cl`, the Potency result was “inactive”.

On to `COC(=O)NC(=S)Nc1ccccc1NC(=S)NC(=O)OC`, for which the Potency result is “inactive”.

As for `C/C=C/c1ccc2c(c1)OCO2`, the Potency result is “inactive”.

Consider `COP(=S)(OC)Oc1ccc([N+](=O)[O-])cc1`, for which the Potency entry was “inactive”.

Consider `O=S1OCC2C(CO1)C1(Cl)C(Cl)=C(Cl)C2(Cl)C1(Cl)Cl` (stereo not given), for which the Potency result was “inactive”.

As to `C=CCc1ccc(OC)cc1`, the Potency result is “inactive”.

Turning to `c1ccc(N=Nc2ccccc2)cc1`, the Potency entry was “inactive”.

In the case of `CCc1cccc(CC)c1N(COC)C(=O)CCl`, the Potency is 50.1 µM (active).
